Screens deposited in PubChem BioAssay by Broad Institute.
Shown is part of a subset that was picked to be rich in hits.
Tgondii IFNg: T. gondii growth inhibition under IFN-gamma; hit rate 3.8% among 69,000; AID 1259416; activity change, negative = inhibition, % (concentration not given with the values); Toxoplasma gondii growth in IFN-gamma-treated host cells; active compounds read low; in the data active = activity change below about -70%, passing the limit was not always enough;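 also: host cells are HeLa cells infected with Toxoplasma gondii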
* marks the source's active call; other numbers are inactive results; ! = not confirmed by another sample.

Results for CCOc1ccc(-c2nc(CN3CCc4c(sc5c4CCCC5)C3c3ccccc3)c(C)o2)cc1 (stereo unspecified) ?
Tgondii IFNg: -7

How did O=C(Nc1cccc(C(F)(F)F)c1)N1CCC2(CC1)Nc1ccccc1-n1cccc12 do in these assays?
Tgondii IFNg: 474

How did COc1cccc(-c2nn(-c3ccccc3)cc2CN2CCC(CN3CCOCC3)CC2)c1 do in these assays?
Tgondii IFNg: -10

What do the screens show for `O=C(Nc1ccc(F)cc1)N1C[C@@H]2N[C@H](C1)C2c1ccc(/C=C/c2ccccc2)cc1` (stereo partly specified)?
Tgondii IFNg: -43

What do the screens show for `CCOC(=O)CCc1nc2ccccc2[nH]1`?
Tgondii IFNg: -27

How did COc1ccc2[nH]c(C)c(-c3csc(NC(=O)c4cncc(O)c4)n3)c2c1 do in these assays?
Tgondii IFNg: 21

Results for Clc1nc2ccccc2c2[nH]c3ccccc3c12 ?
Tgondii IFNg: -95*

How did Nc1ncnc2c1ncn2[C@@H]1O[C@H](COP(=O)(O)OP(=O)(O)OP(=O)(O)OP(=O)(O)OC[C@H]2O[C@@H](n3cnc4c(N)ncnc43)C(O)C2O)C(O)C1O (stereo partly specified) do in these assays?
Tgondii IFNg: -2

How did c1ccc(Nc2cccc3c(Nc4ccccc4)cccc23)cc1 do in these assays?
Tgondii IFNg: 14

Results for CS(=O)(=O)N1C[C@H]2COC[C@@]2(C(=O)NCc2ccccn2)C1 ?
Tgondii IFNg: -9

Results for O=C(C1CCC2(CCN(Cc3ccc(F)cc3)CC2)O1)N1CCCO1 (stereo unspecified) ?
Tgondii IFNg: 2

What do the screens show for `COc1ccc(-c2nc(Cn3nnc(C(=O)Nc4cc(C)cc(C)c4)c3C)c(C)o2)c(OC)c1`?
Tgondii IFNg: -42

How did CC(C)CN1CCS(=O)(=O)[C@H]2CCN(C(=O)Nc3ccccc3Cl)CC[C@@H]21 do in these assays?
Tgondii IFNg: 6

What do the screens show for `Cc1ccc(CN2CCC3(CC2)COCCN(c2ncccn2)C3)s1`?
Tgondii IFNg: -2

What do the screens show for `CCOc1ccc(-c2cnc[nH]2)cc1OCC`?
Tgondii IFNg: -47

How did Cn1c(C#N)ccc1-c1ccc2c(c1)C(C)(C)OC(=S)N2 do in these assays?
Tgondii IFNg: -83*

How did Cc1nnnn1-c1ccc(CC(=O)NC(c2ccncc2)c2cccs2)cc1 (stereo unspecified) do in these assays?
Tgondii IFNg: -18

How did O=c1c2ccccc2oc2cc(O)ccc12 do in these assays?
Tgondii IFNg: 49

What do the screens show for `Cc1ccc(-c2cc(O)c3c(c2)CN(CC2CCCN2C)CCO3)s1` (stereo unspecified)?
Tgondii IFNg: -6

How did CCOC(=O)c1c(Sc2ccccc2)cnn1C(=O)Nc1cccc(Cl)c1 do in these assays?
Tgondii IFNg: -79*

Results for CCOC(=O)N1CCN(C(=O)c2ccc(N3CCC(NCc4cccs4)CC3)cc2)CC1 ?
Tgondii IFNg: -2

How did O=C(Nc1cccc(N2CCC(NCCc3ccccc3C(F)(F)F)CC2)c1)c1ccncc1 do in these assays?
Tgondii IFNg: 5

What do the screens show for `O=C(Nc1csc(Cc2c(Cl)cccc2Cl)n1)NN1CCOCC1`?
Tgondii IFNg: -38

What do the screens show for `COc1ccc2c(c1)NC1(CCN(C(=O)COc3cccc(C)c3)CC1)c1cccn1-2`?
Tgondii IFNg: -129*

What do the screens show for `C#C[C@]1(O)CCC2C3CCc4cc(OC)ccc4C3CC[C@@]21C` (stereo partly specified)?
Tgondii IFNg: 5

What do the screens show for `CC(=O)N[C@@H]1[C@@H](O)[C@H](O)[C@@H](CO)O[C@@H]1O`?
Tgondii IFNg: 3

What do the screens show for `Cn1nc2c(c1C(=O)N1CCc3sccc3C1c1cccs1)CCCC2` (stereo unspecified)?
Tgondii IFNg: 17

What do the screens show for `Cc1ccc(S(=O)(=O)NCCc2csc(-c3ccc(Cl)cc3)n2)s1`?
Tgondii IFNg: -18

Results for CCOC(=O)C1CCCN(C(=O)c2nc(-c3ccc(Cl)cc3)n3c2CCCCC3)C1 (stereo unspecified) ?
Tgondii IFNg: 99

Results for Cc1ccc(-c2nc(Cn3nnc(C(=O)NCc4ccc(Br)cc4)c3C)c(C)o2)cc1 ?
Tgondii IFNg: -68

How did Cc1nnc(-c2ccc(C(C)N3CCCCC3)cc2)s1 (stereo unspecified) do in these assays?
Tgondii IFNg: 1

How did CCOc1ccccc1C(=O)NCCc1sc(-c2ccc(Cl)cc2)nc1C do in these assays?
Tgondii IFNg: -106*

What do the screens show for `CCOc1cccc(C2c3[nH]c4ccccc4c3CCN2C(=O)c2cccc(F)c2)c1` (stereo unspecified)?
Tgondii IFNg: -123*

How did COc1cc2nccc(Oc3ccc(NC(=O)C4(C(=O)Nc5ccc(F)cc5)CC4)cc3)c2cc1OC do in these assays?
Tgondii IFNg: -91*

How did CCCc1ncc(-c2ccc(OCC)c(OCC)c2)[nH]1 do in these assays?
Tgondii IFNg: -4

What do the screens show for `Cc1cc(CN2CCN(c3c(Br)cnc4nc(-c5ccc(N6CCN(C)CC6)cc5)[nH]c34)CC2)no1`?
Tgondii IFNg: -74*

What do the screens show for `COC(=O)c1cc2n(n1)CCCN(C1CCN(S(C)(=O)=O)CC1)C2`?
Tgondii IFNg: 42

What do the screens show for `O=C(C1CCOC1)N1CCc2ncnc(-c3ccc(F)cc3)c2CC1` (stereo unspecified)?
Tgondii IFNg: 2
